Measurements: paper PMC7862700, “An all-to-all approach to the identification of sequence-specific readers for epigenetic DNA modifications on cytosine”

Experiments:
Assay in all cases: DAPPL (digital affinity profiling via proximity ligation, sequencing); 10 mM Tris-HCl pH 7.5, 50 mM NaCl, 1 mM DTT, 4% glycerol, room temperature, 30 min; GST-TFs on glutathione beads, 16-mer random dsDNA library, 0.1% formaldehyde crosslink after washing; high values mean tight binding
FLI1 = target: T1, FLI1 (Homo sapiens, UniProt Q01543 1-452); conditions: protein: recombinant; tags: N-terminal GST; dsDNA, one strand shown
T1 sequence: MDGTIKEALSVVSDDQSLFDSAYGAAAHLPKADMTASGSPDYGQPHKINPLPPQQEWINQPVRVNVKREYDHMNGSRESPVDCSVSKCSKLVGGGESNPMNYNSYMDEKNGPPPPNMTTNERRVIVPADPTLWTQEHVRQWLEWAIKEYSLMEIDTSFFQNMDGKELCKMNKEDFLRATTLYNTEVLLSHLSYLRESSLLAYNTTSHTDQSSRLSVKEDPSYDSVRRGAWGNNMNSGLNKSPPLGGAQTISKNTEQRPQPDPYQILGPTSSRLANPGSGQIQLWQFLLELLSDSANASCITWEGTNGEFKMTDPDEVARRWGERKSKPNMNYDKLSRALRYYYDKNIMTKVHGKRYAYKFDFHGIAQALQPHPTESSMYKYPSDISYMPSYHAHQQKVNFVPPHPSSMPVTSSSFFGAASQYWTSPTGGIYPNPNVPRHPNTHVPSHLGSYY
Method in brief: (§1)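 Human transcription factors carrying a GST fusion were produced in yeast, bound to glutathione beads, tagged with DNA barcodes and pooled together with a tag-only sample. Each pool was held with 200 nmole of a random double-stranded 16-mer DNA library in Tris/NaCl/DTT/glycerol buffer for 30 min at room temperature, then washed, crosslinked in 0.1% formaldehyde, proximity-ligated with BsaI/T4 ligase (1 h, 37 °C), PCR-amplified and sequenced on an Illumina NextSeq500. Binding signal is the read frequency of each hexamer for a given factor divided by its frequency in the tag-only sample.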

ELK1 = target: T2, ELK1 (Homo sapiens, UniProt P19419 1-428); conditions: protein: recombinant; tags: N-terminal GST; dsDNA, one strand shown
T2 sequence: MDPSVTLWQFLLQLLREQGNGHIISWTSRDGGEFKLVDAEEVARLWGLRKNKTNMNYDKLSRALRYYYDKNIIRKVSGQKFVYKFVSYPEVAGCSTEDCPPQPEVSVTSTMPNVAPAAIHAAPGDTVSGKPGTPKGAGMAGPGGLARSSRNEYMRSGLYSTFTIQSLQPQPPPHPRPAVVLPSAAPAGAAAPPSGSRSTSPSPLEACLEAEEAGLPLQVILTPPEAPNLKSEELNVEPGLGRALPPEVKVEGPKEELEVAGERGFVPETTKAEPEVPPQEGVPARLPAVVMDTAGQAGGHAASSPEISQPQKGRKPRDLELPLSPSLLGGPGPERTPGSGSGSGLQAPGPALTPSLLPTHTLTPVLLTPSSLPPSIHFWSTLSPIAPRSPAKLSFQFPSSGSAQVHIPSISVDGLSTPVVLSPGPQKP
Method in brief: as §1

GABPA = target: T3, GABPA (Homo sapiens, UniProt Q06546 1-454); conditions: protein: recombinant; tags: N-terminal GST; dsDNA, one strand shown
T3 sequence: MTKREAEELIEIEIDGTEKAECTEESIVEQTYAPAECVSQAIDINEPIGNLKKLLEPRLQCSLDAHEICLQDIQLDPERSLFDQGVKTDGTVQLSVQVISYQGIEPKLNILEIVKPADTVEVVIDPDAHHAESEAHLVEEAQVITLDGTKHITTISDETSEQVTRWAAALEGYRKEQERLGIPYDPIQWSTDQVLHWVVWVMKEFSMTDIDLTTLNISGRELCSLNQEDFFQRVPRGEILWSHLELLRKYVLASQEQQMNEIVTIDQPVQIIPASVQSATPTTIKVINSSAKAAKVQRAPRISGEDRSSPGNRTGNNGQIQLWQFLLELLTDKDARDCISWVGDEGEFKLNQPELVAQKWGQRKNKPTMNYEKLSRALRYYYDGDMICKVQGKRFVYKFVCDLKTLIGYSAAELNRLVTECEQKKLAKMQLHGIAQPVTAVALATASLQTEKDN
Method in brief: as §1

ERG = target: T4, ERG (Homo sapiens, UniProt P11308 1-479); conditions: protein: recombinant; tags: N-terminal GST; dsDNA, one strand shown
T4 sequence: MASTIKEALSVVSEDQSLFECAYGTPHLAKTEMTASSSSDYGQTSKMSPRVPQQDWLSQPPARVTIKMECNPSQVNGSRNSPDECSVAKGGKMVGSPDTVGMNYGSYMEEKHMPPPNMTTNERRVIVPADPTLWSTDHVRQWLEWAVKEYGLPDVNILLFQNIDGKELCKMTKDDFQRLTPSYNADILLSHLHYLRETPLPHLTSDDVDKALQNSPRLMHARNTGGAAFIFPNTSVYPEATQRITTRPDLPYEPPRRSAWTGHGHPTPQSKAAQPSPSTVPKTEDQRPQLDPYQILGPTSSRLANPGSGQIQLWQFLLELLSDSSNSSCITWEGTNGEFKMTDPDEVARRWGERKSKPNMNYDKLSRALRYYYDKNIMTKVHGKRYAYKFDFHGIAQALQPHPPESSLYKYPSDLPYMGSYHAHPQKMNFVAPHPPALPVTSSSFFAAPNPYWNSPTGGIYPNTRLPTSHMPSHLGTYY
Method in brief: as §1

ELF1 = ELF1 (Homo sapiens, UniProt P32519 1-619); conditions: protein: recombinant; tags: N-terminal GST; dsDNA, one strand shown
Sequence of ELF1 (P32519 whole entry): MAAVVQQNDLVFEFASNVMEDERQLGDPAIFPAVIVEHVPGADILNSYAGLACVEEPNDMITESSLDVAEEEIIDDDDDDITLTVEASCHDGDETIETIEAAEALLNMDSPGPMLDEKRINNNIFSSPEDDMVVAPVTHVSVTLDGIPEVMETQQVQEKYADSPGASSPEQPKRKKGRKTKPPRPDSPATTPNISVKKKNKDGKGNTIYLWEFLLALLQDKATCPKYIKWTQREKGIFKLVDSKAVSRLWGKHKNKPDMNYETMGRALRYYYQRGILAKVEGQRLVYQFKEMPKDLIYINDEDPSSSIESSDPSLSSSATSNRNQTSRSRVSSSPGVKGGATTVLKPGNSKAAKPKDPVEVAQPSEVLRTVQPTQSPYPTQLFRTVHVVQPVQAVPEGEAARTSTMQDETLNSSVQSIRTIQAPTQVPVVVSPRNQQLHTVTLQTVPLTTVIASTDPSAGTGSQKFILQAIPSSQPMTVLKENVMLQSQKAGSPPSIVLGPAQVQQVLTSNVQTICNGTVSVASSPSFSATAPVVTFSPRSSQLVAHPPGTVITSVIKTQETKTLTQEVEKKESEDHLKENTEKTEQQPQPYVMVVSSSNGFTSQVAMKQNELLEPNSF
Method in brief: as §1

EHF = target: T5, EHF (Homo sapiens, UniProt Q9NZC4 1-300); conditions: protein: recombinant; tags: N-terminal GST; dsDNA, one strand shown
T5 sequence: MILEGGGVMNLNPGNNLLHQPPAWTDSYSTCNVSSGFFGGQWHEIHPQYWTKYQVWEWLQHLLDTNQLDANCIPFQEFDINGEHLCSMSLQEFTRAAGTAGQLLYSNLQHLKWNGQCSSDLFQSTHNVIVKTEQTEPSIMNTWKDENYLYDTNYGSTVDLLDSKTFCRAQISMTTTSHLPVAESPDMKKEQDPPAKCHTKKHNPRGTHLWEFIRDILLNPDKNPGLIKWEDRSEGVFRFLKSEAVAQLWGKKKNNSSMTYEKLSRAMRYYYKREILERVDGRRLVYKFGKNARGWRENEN
Method in brief: as §1

SPI1 = SPI1 (Homo sapiens, UniProt P17947 1-270); conditions: protein: recombinant; tags: N-terminal GST; dsDNA, one strand shown
Method in brief: as §1

SPIB = SPIB (Homo sapiens, UniProt Q01892 1-262); conditions: protein: recombinant; tags: N-terminal GST; dsDNA, one strand shown
Sequence of SPIB (Q01892 whole entry): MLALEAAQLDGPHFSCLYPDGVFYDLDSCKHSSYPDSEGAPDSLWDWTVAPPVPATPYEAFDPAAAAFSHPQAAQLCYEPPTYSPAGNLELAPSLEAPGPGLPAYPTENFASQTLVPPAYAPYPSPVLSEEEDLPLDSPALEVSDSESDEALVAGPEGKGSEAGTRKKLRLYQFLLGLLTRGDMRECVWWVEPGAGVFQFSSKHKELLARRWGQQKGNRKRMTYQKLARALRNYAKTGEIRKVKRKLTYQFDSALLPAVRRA
Method in brief: as §1

ELK3 = target: T6, ELK3 (Homo sapiens, UniProt P41970 1-407); conditions: protein: recombinant; tags: N-terminal GST; dsDNA, one strand shown
T6 sequence: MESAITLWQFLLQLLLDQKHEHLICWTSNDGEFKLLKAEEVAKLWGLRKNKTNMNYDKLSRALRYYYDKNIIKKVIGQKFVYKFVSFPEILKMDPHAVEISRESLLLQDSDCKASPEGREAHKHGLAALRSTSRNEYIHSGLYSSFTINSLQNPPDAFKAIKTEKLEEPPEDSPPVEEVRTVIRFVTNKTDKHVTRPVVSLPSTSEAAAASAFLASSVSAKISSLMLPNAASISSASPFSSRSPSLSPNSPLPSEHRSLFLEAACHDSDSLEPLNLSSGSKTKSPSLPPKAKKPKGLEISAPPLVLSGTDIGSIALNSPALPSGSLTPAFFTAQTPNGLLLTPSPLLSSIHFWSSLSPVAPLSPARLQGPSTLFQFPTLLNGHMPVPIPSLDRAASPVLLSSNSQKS
Method in brief: as §1

FEV = target: T7, FEV (Homo sapiens, UniProt Q99581 1-238); conditions: protein: recombinant; tags: N-terminal GST; dsDNA, one strand shown
T7 sequence: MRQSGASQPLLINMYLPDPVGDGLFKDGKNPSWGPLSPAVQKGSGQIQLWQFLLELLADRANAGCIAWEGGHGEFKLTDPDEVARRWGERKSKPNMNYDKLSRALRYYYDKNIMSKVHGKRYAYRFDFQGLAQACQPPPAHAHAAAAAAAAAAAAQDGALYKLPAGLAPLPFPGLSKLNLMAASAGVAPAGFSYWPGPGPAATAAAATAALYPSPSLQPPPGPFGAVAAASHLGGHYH
Method in brief: as §1

ETV5 = ETV5 (Homo sapiens, UniProt P41161 1-510); conditions: protein: recombinant; tags: N-terminal GST; dsDNA, one strand shown
Sequence of ETV5 (P41161 whole entry): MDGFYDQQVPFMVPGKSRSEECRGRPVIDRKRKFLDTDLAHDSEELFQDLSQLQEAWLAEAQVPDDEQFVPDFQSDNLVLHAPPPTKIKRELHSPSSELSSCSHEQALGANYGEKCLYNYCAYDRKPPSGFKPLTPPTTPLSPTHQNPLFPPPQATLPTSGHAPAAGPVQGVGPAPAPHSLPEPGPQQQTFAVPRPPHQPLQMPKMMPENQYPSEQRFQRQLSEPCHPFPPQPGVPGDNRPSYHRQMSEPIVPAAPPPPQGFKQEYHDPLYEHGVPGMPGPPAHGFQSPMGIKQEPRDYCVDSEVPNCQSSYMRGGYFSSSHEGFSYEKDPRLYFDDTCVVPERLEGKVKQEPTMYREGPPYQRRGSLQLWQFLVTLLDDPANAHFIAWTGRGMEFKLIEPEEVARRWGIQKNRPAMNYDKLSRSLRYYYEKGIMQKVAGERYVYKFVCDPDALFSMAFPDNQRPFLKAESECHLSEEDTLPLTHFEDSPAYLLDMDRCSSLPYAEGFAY
Method in brief: as §1

HSF1 = HSF1 (Homo sapiens, UniProt Q00613 1-529); conditions: protein: recombinant; tags: N-terminal GST; chain copies: 3; dsDNA, one strand shown
Sequence of HSF1 (Q00613 whole entry): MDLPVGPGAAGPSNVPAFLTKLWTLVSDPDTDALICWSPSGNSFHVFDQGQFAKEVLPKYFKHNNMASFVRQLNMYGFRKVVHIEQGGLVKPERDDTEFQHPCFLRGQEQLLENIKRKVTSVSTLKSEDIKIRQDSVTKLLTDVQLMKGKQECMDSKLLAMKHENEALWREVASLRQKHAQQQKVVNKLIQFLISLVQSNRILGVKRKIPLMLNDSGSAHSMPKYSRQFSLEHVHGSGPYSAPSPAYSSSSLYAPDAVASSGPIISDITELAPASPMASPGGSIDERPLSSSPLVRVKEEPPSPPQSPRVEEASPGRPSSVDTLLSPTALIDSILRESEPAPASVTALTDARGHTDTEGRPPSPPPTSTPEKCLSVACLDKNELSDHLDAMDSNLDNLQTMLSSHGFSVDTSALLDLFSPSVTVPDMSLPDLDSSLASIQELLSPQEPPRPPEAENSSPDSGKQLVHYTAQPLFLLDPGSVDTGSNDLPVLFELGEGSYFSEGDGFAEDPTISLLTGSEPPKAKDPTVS
Method in brief: as §1

SPIC = target: T8, SPIC (Homo sapiens, UniProt Q8N5J4 1-248); conditions: protein: recombinant; tags: N-terminal GST; dsDNA, one strand shown
T8 sequence: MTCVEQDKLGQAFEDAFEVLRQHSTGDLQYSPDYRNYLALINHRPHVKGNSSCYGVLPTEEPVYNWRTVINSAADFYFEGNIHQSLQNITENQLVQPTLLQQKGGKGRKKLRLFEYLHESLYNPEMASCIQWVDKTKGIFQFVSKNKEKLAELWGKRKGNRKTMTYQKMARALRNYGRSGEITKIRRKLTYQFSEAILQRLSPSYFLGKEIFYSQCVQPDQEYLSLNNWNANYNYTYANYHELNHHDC
Method in brief: as §1

ELF4 = ELF4 (Homo sapiens, UniProt Q99607 1-663); conditions: protein: recombinant; tags: N-terminal GST; dsDNA, one strand shown
Sequence of ELF4 (Q99607 whole entry): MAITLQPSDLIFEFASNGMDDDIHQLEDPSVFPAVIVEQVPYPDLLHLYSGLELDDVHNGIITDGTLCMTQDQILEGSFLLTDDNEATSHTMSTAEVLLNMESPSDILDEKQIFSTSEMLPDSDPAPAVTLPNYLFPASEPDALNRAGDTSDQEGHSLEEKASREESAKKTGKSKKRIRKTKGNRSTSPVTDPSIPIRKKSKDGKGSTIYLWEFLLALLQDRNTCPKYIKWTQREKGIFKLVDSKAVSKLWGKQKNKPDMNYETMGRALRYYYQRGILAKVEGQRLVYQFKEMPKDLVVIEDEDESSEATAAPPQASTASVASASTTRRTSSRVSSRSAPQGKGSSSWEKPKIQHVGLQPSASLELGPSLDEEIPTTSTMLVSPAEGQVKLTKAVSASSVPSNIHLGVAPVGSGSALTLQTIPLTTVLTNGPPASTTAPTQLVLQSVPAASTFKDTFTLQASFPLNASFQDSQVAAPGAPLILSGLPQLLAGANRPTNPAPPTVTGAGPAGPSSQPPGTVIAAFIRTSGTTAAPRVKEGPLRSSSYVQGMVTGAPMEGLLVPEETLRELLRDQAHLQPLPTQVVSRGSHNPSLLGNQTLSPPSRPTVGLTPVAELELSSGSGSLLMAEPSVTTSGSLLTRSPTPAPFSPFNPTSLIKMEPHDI
Method in brief: as §1

ELK4 = target: T9, ELK4 (Homo sapiens, UniProt P28324-2 1-405); conditions: protein: recombinant; tags: N-terminal GST; dsDNA, one strand shown
T9 sequence: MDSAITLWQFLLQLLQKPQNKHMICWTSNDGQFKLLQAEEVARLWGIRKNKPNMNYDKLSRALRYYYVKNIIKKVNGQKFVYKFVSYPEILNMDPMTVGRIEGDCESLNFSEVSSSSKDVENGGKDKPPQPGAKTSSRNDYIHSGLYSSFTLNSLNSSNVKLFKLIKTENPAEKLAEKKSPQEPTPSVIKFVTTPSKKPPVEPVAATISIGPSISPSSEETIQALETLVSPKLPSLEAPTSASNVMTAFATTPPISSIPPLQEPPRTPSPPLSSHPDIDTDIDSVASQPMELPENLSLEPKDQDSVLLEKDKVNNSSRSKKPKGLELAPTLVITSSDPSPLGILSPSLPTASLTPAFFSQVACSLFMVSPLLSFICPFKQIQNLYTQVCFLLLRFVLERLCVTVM
Method in brief: as §1

ETV2 = target: T10, ETV2 (Homo sapiens, UniProt O00321 1-342); conditions: protein: recombinant; tags: N-terminal GST; dsDNA, one strand shown
T10 sequence: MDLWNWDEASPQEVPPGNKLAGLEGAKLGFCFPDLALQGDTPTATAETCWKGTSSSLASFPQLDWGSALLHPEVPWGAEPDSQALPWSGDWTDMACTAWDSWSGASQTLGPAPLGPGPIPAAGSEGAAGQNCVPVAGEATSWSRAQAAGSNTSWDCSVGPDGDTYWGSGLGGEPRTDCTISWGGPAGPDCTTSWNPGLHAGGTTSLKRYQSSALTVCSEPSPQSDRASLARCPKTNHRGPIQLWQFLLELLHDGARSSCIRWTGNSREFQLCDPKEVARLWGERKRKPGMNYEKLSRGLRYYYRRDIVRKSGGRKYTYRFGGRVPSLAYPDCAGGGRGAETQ
Method in brief: as §1

ELF3 = target: T11, ELF3 (Homo sapiens, UniProt P78545 1-371); conditions: protein: recombinant; tags: N-terminal GST; dsDNA, one strand shown
T11 sequence: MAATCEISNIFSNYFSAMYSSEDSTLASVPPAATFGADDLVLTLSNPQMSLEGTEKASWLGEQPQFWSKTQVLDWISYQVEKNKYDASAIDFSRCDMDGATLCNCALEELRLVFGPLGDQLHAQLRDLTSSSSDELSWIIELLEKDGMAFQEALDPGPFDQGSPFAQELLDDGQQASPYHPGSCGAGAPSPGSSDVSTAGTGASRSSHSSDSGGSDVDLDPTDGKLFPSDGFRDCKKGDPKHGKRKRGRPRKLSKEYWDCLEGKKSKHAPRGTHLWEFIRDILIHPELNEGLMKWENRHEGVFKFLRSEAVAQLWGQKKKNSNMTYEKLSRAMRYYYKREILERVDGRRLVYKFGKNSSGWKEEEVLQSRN
Method in brief: as §1

CRX = CRX (Homo sapiens, UniProt O43186 1-299); conditions: protein: recombinant; tags: N-terminal GST; dsDNA, one strand shown
Sequence of CRX (O43186 whole entry): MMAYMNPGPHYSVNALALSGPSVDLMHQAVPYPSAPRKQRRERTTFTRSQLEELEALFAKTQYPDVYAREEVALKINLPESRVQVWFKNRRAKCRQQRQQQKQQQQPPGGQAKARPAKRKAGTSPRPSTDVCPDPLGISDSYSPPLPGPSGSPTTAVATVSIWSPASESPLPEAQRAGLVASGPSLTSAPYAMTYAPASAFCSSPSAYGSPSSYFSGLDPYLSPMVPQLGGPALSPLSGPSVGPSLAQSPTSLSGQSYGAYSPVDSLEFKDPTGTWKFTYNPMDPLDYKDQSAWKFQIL
Method in brief: as §1

ETV1 = ETV1 (Homo sapiens, UniProt P50549 1-477); conditions: protein: recombinant; tags: N-terminal GST; dsDNA, one strand shown
Sequence of ETV1 (P50549 whole entry): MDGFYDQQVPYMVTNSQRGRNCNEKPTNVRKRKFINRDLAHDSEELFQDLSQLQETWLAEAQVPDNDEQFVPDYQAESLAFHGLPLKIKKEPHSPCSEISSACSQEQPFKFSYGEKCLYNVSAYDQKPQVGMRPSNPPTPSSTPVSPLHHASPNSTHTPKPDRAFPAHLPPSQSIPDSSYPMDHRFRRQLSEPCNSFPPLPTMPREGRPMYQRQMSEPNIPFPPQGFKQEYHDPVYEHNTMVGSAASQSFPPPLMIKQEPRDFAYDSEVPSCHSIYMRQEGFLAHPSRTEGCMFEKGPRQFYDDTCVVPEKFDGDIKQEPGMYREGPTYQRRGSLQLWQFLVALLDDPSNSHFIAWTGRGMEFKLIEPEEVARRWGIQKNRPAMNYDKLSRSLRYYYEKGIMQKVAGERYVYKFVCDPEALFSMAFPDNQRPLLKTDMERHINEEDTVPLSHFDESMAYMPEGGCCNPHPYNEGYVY
Method in brief: as §1

## CTCATT
FLI1
  binding signal: 1.45 fold enrichment (6-mer frequency, TF over GST control)
ELK1
  binding signal: 1.32 fold enrichment (6-mer frequency, TF over GST control)
GABPA
  binding signal: 1.44 fold enrichment (6-mer frequency, TF over GST control)
ERG
  binding signal: 1.38 fold enrichment (6-mer frequency, TF over GST control)
ELF1
  binding signal: 1.55 fold enrichment (6-mer frequency, TF over GST control)
EHF
  binding signal: 1.57 fold enrichment (6-mer frequency, TF over GST control)
SPI1
  binding signal: 1.82 fold enrichment (6-mer frequency, TF over GST control)
SPIB
  binding signal: 1.61 fold enrichment (6-mer frequency, TF over GST control)
ELK3
  binding signal: 1.12 fold enrichment (6-mer frequency, TF over GST control)
FEV
  binding signal: 1.44 fold enrichment (6-mer frequency, TF over GST control)
ETV5
  binding signal: 1.41 fold enrichment (6-mer frequency, TF over GST control)
HSF1
  binding signal: 1.36 fold enrichment (6-mer frequency, TF over GST control)
SPIC
  binding signal: 1.29 fold enrichment (6-mer frequency, TF over GST control)
ELF4
  binding signal: 1.52 fold enrichment (6-mer frequency, TF over GST control)
ELK4
  binding signal: 1.63 fold enrichment (6-mer frequency, TF over GST control)
ETV2
  binding signal: 1.49 fold enrichment (6-mer frequency, TF over GST control)
ELF3
  binding signal: 1.35 fold enrichment (6-mer frequency, TF over GST control)
CRX
  binding signal: 1.45 fold enrichment (6-mer frequency, TF over GST control)
ETV1
  binding signal: 1.52 fold enrichment (6-mer frequency, TF over GST control)
